From ChEMBL document CHEMBL3988442, “University of Dundee, Small-Polar-MMV Screening Library” (2021) come the findings set out here.

Design in all cases: scale not given: direction of the effect not stated beside the values
Assay [1] addresses Protein translocase subunit SecA (Escherichia coli (strain K12)) (UniProt P10408). Put plainly: Assay to Identify E. coli SecA ATPase Inhibitors. To be noted: 30 µM. The class given is functional.
Assay [2] has as its target T1, Ubiquitin-activating enzyme e1, putative (Leishmania donovani (strain BPK282A1)) (UniProt E9BSI1).
T1 sequence (whole entry): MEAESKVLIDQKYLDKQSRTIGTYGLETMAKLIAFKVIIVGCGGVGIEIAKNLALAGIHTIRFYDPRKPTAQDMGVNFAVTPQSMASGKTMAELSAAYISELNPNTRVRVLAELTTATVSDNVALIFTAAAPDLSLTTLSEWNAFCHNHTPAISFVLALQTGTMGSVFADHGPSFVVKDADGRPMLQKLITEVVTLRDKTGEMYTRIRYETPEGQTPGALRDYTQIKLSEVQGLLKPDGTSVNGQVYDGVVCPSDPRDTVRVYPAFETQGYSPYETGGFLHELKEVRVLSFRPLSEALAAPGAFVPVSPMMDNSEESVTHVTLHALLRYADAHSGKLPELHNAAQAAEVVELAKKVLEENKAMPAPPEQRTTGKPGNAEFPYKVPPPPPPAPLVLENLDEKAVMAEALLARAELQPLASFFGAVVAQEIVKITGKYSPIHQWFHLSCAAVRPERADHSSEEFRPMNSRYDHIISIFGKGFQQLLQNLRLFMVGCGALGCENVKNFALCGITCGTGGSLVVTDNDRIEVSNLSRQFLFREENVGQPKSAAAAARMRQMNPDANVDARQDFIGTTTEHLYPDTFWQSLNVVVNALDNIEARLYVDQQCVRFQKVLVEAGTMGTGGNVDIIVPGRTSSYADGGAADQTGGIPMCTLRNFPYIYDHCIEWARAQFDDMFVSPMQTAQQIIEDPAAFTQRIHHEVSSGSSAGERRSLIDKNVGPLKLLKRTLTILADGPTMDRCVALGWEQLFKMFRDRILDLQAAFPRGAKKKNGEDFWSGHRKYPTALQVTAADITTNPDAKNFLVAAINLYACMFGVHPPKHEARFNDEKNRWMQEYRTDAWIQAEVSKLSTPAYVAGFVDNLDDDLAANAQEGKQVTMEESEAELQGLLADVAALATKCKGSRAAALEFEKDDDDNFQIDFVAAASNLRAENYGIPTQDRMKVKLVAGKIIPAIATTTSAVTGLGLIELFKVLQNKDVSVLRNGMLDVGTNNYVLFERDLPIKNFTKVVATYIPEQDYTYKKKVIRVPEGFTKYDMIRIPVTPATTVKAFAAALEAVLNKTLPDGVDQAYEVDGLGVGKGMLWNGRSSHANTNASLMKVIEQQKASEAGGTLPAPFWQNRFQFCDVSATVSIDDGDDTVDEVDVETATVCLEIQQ
Description: Leishmania donovani Ubiquitin Activating Enzyme (LdE1). Type of assay: functional. To be noted: 30 µM.

Assay [3] has as its target AMP-activated protein kinase, AMPK (Homo sapiens) (UniProt P54646+O43741+P54619+Q9UGJ0+Q9Y478+Q13131+Q9UGI9). Description: AMP-dependent Kinase enzyme assay. An in vitro enzyme assay that detects ADP turnover that is directly proportional to AMPK activity. This uses naive AMPK that is activated during the assay with MK-8722. The class given is functional. To be noted: 30 µM.

Assay [4] concerns the target Sialic acid-binding Ig-like lectin 9 (Homo sapiens) (UniProt Q9Y336). Put plainly: Hs-Siglec9 ALPHAscreen SOP 20170721. To be noted: 10 µM. On the technique in general: Bead proximity is the source of the signal in Alpha formats.
For a further assay, the system named is Trypanosoma cruzi. Description: Trypanosoma cruzi phosphomannomutase and mannose-1-phosphate guanylyltransferase assay. To be noted: 10 µM. Type of assay: functional.
Assay [5] concerns the target T2, Arginase-2, mitochondrial (Homo sapiens) (UniProt P78540).
T2 sequence (whole entry): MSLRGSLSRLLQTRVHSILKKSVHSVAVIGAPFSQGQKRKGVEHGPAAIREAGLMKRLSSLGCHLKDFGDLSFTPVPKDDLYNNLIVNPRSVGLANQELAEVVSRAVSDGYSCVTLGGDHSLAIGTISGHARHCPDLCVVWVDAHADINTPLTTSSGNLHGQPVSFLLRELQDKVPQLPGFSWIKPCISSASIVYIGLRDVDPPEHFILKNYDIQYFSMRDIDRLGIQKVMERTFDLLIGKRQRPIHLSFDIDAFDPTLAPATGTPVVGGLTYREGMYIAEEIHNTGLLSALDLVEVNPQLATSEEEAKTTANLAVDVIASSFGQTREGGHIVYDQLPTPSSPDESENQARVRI
Put plainly: in vitro enzyme assay to detect the production of urea directly proportional to the activity of Arginase II. Also: in the data most compounds retested in dose-response had high values. Type of assay: functional. Particulars: 33.3 µM.

Assay [6] has as its target T3, Proteasome subunit beta (Trypanosoma cruzi) (UniProt O96673).
T3 sequence (whole entry): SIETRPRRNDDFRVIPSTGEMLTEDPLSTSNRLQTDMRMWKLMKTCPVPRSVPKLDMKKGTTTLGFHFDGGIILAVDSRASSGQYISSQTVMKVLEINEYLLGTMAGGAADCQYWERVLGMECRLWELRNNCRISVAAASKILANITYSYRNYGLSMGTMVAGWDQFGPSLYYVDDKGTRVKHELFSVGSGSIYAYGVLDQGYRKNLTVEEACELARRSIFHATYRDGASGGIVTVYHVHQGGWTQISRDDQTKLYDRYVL
Put plainly: Trypanosoma cruzi proteasome chymotrypsin-like activity (TcProtChymo) assay. Also: in the data most compounds retested in dose-response had high values. Type of assay: functional. Particulars: 9.37 µM.

The species entered for a further assay is Homo sapiens. Put plainly: To identify inhibition of the IFN signalling (Jak-Stat) pathway via expression of an eGFP reporter gene under the control of an IFN-stimulated response element (ISRE) containing MxA promoter. Particulars: 30 µM. Type of assay: functional.
For assay [7], the target named is T4, Tyrosyl-tRNA synthetase, putative (Trypanosoma cruzi (strain CL Brener)) (UniProt Q4DSP6).
T4 sequence (whole entry): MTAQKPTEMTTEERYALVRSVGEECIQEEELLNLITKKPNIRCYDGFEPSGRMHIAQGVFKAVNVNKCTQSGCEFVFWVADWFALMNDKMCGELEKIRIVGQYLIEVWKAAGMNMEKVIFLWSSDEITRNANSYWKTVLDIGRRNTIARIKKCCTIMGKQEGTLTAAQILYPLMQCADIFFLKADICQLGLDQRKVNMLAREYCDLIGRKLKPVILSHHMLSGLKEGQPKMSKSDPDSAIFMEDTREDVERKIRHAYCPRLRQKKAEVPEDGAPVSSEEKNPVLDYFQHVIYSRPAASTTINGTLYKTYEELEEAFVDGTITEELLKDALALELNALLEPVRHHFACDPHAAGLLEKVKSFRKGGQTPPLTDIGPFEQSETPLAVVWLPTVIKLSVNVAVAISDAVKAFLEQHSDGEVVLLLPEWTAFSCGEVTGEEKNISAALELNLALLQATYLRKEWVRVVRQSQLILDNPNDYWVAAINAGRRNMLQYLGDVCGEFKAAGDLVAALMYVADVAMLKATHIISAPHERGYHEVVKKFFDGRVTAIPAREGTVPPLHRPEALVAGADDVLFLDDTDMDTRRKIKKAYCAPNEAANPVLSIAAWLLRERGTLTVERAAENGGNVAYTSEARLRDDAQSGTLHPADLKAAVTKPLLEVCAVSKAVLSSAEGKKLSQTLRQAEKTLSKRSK
Put plainly: Trypanosoma cruzi tyrosyl tRNA synthetase (TcYRS) _High Tyrosine SOP. Also: in the data most compounds retested in dose-response had high values. Type of assay: functional. To be noted: 30 µM.

The target of assay [8] is T4, Tyrosyl-tRNA synthetase, putative (Trypanosoma cruzi (strain CL Brener)). Put plainly: Trypanosoma cruzi tyrosyl tRNA synthetase (TcYRS) SOP. The class given is functional. Particulars: 30 µM.
For assay [9], the target named is Chromo domain-containing protein 1 (Saccharomyces cerevisiae (strain ATCC 204508 / S288c) (Baker's yeast)) (UniProt P32657). Put plainly: ScCHD-1 Enzyme Inhibition Assay. Also: in the data most compounds retested in dose-response had high values. The class given is functional. To be noted: 30 µM.

For some of these results: Results with a measured potency or affinity are listed apart.

Chain of Chromo domain-containing protein 1 (Saccharomyces cerevisiae (strain ATCC 204508 / S288c) (Baker's yeast)) (P32657 whole entry, the tested form may be a part): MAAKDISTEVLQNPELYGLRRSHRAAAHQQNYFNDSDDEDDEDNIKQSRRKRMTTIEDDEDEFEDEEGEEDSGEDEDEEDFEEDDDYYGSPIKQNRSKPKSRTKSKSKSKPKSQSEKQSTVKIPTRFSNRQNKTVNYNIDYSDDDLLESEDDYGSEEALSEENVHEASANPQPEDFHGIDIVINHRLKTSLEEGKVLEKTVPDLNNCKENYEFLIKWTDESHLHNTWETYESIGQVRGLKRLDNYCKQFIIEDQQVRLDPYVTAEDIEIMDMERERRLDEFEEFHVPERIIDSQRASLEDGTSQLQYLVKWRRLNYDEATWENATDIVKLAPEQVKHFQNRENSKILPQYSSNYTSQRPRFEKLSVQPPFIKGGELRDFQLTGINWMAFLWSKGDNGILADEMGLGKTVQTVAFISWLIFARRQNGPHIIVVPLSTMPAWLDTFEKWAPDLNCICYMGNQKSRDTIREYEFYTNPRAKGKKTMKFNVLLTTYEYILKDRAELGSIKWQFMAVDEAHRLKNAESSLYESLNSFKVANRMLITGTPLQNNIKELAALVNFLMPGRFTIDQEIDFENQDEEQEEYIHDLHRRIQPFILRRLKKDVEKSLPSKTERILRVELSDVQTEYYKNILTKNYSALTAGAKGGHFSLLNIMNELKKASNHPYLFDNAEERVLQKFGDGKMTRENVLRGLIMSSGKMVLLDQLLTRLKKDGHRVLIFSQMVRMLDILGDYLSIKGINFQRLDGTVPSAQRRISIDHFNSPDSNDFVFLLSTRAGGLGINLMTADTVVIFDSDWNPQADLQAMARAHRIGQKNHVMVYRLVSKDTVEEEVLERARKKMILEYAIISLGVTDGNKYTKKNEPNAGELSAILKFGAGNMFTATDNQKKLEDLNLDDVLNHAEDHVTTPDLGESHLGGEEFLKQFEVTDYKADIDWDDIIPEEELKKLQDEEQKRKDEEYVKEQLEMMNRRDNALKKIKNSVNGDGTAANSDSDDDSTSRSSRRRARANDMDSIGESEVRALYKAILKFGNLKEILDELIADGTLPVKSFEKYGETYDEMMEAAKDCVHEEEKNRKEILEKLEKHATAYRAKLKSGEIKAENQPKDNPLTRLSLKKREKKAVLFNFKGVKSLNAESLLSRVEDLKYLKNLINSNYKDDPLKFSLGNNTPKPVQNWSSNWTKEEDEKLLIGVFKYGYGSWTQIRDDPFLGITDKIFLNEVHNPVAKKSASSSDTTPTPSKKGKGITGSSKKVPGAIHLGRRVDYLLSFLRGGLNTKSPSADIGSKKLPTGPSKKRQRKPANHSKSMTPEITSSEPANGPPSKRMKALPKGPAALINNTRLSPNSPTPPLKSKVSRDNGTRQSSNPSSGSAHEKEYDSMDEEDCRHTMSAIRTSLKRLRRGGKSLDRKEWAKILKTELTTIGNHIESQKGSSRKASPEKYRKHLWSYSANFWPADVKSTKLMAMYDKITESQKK
Chain of Sialic acid-binding Ig-like lectin 9 (Homo sapiens) (Q9Y336 whole entry): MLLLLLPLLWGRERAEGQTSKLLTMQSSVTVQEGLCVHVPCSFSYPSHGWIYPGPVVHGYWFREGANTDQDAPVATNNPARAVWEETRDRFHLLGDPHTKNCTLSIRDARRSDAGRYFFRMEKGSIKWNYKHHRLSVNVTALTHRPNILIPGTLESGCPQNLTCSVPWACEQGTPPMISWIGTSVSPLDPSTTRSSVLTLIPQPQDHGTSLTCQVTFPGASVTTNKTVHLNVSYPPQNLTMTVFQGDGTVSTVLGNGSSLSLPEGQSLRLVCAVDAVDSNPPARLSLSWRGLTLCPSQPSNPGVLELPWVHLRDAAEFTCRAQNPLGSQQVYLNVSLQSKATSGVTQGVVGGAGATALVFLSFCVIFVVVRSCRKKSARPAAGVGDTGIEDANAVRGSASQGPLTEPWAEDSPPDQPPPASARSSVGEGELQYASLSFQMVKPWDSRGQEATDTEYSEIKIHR
Chain of Protein translocase subunit SecA (Escherichia coli (strain K12)) (P10408 whole entry): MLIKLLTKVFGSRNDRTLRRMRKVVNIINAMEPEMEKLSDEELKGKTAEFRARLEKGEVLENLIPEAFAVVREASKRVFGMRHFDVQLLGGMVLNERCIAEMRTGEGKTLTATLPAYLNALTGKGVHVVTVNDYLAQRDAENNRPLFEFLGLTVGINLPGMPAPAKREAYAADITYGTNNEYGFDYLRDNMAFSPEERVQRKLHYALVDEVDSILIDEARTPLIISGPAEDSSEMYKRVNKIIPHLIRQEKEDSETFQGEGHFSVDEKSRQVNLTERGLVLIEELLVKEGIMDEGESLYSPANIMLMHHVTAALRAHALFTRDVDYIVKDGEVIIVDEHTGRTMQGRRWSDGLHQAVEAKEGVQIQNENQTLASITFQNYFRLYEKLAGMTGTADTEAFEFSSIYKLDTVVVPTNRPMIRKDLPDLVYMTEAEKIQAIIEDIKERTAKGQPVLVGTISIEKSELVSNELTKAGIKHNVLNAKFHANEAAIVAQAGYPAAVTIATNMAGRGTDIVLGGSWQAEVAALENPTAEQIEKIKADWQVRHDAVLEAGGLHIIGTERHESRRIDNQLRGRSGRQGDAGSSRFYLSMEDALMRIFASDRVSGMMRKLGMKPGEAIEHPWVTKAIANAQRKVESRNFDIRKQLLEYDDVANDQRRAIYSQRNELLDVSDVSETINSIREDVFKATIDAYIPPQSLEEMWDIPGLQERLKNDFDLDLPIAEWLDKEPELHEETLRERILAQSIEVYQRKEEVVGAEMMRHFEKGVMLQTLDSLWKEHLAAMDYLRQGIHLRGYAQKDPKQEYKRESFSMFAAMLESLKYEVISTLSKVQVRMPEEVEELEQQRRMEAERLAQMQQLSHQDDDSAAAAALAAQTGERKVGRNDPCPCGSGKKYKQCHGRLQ

For the compound `CC1=Nc2c(c(=O)[nH]n2C2CCOCC2)C(c2cccc(Br)c2)S1` (stereo unspecified), the Percent Effect was -5.02% in assay [1]; 12% in [2]; -9.43% in assay [3]; -0.93% in assay [4]; 1.97% in the assay on Trypanosoma cruzi; 82.6% in [5]. The Percent Effect was 14.1% in assay [6]; 30.4% in the assay filed under Homo sapiens; 9.52% in [7]; 20.5% in assay [8]; -11.4% in assay [9].

For the compound `COc1cccc2c1ccn2CCC(=O)N1CCCC(C(=O)O)C1` (stereo unspecified), the Percent Effect in assay [1] was -4.55%; in [2], 5.26%; in assay [3], -2.19%; in assay [4] it was -4.72%; in the assay with Trypanosoma cruzi it was -9.64%; in [5], 2.37%. The Percent Effect in assay [6] is 11.2%; in the assay listed under Homo sapiens it was 12.8%; in assay [7] it was -3.19%; in [8], 0%; in assay [9], -6.61%.

As for `CCC(CC)C(CNC(=O)Nc1ccc(C)cc1)N1CCOCC1` (stereo unspecified), the Percent Effect in assay [1] is -3.76%; in assay [2] it was 22.8%; in assay [3], -8.69%; in assay [4] it was -4.59%; with Trypanosoma cruzi it was 4.63%; in [5], -0.76%. In addition, the Percent Effect is 3.52% in [6]; 5.24% in the assay filed under Homo sapiens; -25.1% in assay [7]; 21.5% in assay [8]; -8.39% in assay [9].

As to `CC(C)CNC(=O)CN1C=Nc2ccccc2S1(=O)=O`, the Percent Effect was -6.73% in [1]; 7.89% in assay [2]; 0.627% in [3]; -6.85% in assay [4]; -10.6% in the assay on Trypanosoma cruzi; 2.16% in assay [5]. Further, the Percent Effect in assay [6] is -1.95%; in the assay filed under Homo sapiens it was 2.69%; in assay [7], 0.493%; in [8], 6.17%; in [9] it was -5%.

As for `O=C(c1ccnnc1)N1C[C@@H]2CC[C@H](Oc3cccc(F)c3)[C@@H]2C1`, the Percent Effect in [1] is -4.43%; in assay [2], -1.35%; in assay [3], 15.2%; in assay [4] it was -2.19%; with Trypanosoma cruzi, -6.13%; in assay [5], 1.16%. Moreover, the Percent Effect is 2.34% in assay [6]; -7.87% in the assay filed under Homo sapiens; 1.07% in assay [7]; -3.9% in [8]; -7.63% in [9].

Consider `Cc1cnn(CC2CCCCN2Cc2nc(N)c3ccccc3n2)c1` (stereo unspecified), for which the Percent Effect was -5.11% in assay [1]; 10.1% in assay [2]; -4.6% in assay [3]; 5.93% in assay [4]; 8.78% in the assay with Trypanosoma cruzi; 0% in assay [5]. Besides, the Percent Effect in [6] was 12.2%; in the assay listed under Homo sapiens it was -0.892%; in assay [7] it was 14.3%; in [8], 21.5%; in [9], -8.03%.

Consider `CC(NC(=O)NCCCn1cccn1)c1cccnc1` (stereo unspecified), for which the Percent Effect in assay [1] was -4.3%; in assay [2], -2.67%; in [3] it was -0.757%; in assay [4], -5.85%; with Trypanosoma cruzi it was -4.77%; in [5], -3.12%. The Percent Effect is 7.85% in [6]; 1.99% in the assay listed under Homo sapiens; -1.64% in assay [7]; -6.17% in assay [8]; 6.57% in assay [9].

For `COc1ccc2cc(C(=O)N3CCCCC3Cn3cccn3)[nH]c2c1` (stereo unspecified), the Percent Effect in assay [1] was -8.67%; in assay [2] it was 0%; in assay [3], 2.23%; in [4], 5.53%; in the assay with Trypanosoma cruzi, -0.562%; in assay [5], 2.13%. The Percent Effect in assay [6] is 1.86%; in the assay listed under Homo sapiens, 2.73%; in [7], 0%; in assay [8] it was 2.44%; in assay [9], -1.29%.

Regarding `CCCC1(CO)CCCN(c2ncccc2F)C1` (stereo unspecified), the Percent Effect was -0.789% in [1]; 5.41% in assay [2]; -4.77% in assay [3]; 3.77% in [4]; -1.16% in the assay on Trypanosoma cruzi; -2.38% in assay [5]. The Percent Effect is 14.8% in assay [6]; 10.4% in the assay listed under Homo sapiens; 5.82% in assay [7]; 12.2% in assay [8]; -3.22% in [9].

`CN(C)CCN1CCO[C@H]2CN(Cc3cnn(C)c3)C[C@H]21`: the Percent Effect is -3.56% in [1]; 0% in assay [2]; -1.78% in assay [3]; 7.45% in [4]; -4.2% in the assay on Trypanosoma cruzi; 2.73% in assay [5]. Also, the Percent Effect in assay [6] is 2.83%; in the assay listed under Homo sapiens, -0.175%; in assay [7] it was 5.38%; in [8], 11.1%; in assay [9], -3.54%.

As for `COCCCNC(=O)CN1CCCC1c1c(C)nn(C)c1Cl` (stereo unspecified), the Percent Effect in assay [1] was -8%; in assay [2], 8.86%; in assay [3], -7.07%; in assay [4], -3.46%; with Trypanosoma cruzi, 2.15%; in assay [5], 2.37%. Besides, the Percent Effect is 7.38% in [6]; -0.237% in the assay listed under Homo sapiens; 1.04% in assay [7]; -7.59% in assay [8]; -25.1% in assay [9].
